Source: PubChem
Most compounds without a hit are left out; they make up all but 3.4% or so of the library.
MITF inh – MITF inhibitors, primary screen, biochemical, AlphaScreen, human. Microphthalmia-associated transcription factor (Homo sapiens), O75030. AlphaScreen MITF homodimerization, bead proximity signal. inhibition, % at 2.6 µM. hit rate 0.91% among 650,000; in the data active = inhibition above about 50%;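 note: 0% = vehicle wells with protein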
TEAD-YAP inh – TEAD-YAP interaction inhibition, primary screen, TEAD-YAP interaction inhibitor project, luminescence, HEK-TIYL cells; TEAD-Gal4/YAP UAS-luciferase luminescence; inhibition, % at 9.12 µM; hit rate 1.4% among 640,000; AID 1259422, 2018; in the data active = inhibition above about 32%;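 note: 0% = median of test compound wells and 100% = reference inhibitor wells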
FBW7 activator – FBW7 E3 ligase activators, primary screen, biochemical, AlphaScreen, human. AID 1259310, 2017. AlphaScreen FBW7–phospho-cyclin E peptide binding, activator screen. normalized activity (activation), % at 26.1 µM. hit rate 0.13% among 650,000; in the data active = normalized activity above about 1.9%;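 note: purified mutant Fbw7 with reduced substrate affinity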
GPR151 ag – activators of human GPR151, primary screen, cell-based, PathHunter beta-arrestin, luminescence. hit rate 1% among 650,000. activation, % at 11.2 µM. PathHunter beta-arrestin GPR151 cells; in the data active = activation above about 4.9%;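 note: 0% = median of compound wells and 100% = cells with positive control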
Starred values were filed as active, the others as inactive.

SMILES	MITF inh	TEAD-YAP inh	FBW7 activator	GPR151 ag
O=C1CCCN1CCCNc1nc(Nc2ccccc2)c2ncn(C3CCCCC3)c2n1	-1	64*	1	-2
COc1cc(-c2cnc3c(Nc4ccc(Cl)cc4)nccn23)cc(OC)c1OC	-9	4	0	0
CS(=O)(=O)Nc1cccc(-c2cnc3ccc(NCCCO)nn23)c1	-5	58*	0	1
COc1ccc2c(c1)CCc1c(C(=O)Nc3cccc(O)c3)noc1-2	-6	95*	0	-6
COc1ccc(-c2cc(-c3c(O)ccc4ccccc34)[nH]n2)cc1	4	89*	0	2
O=C(Nc1ccc(Cl)cc1)c1cc([N+](=O)[O-])ccc1O	11	72*	0	-10
CCCNc1nc(NCCN2CCOCC2)nc2c1ncn2-c1ccsc1	6	34*	0	-2
FC(F)(F)c1cccc(CNc2ccnc(Nc3ccc(N4CCOCC4)cc3)n2)c1	25	64*	0	-2
CCCn1cc(NC(=O)c2cc(-c3ccccc3OCc3ccccc3)no2)cn1	13	43*	0	2
COc1ccc(C(=O)N/N=C(\C)CC(=O)Nc2cccc3c2CCCC3)cc1OC	9	32*	0	-1
Cc1ccc(NC(=O)CSc2nnc(-c3cccnc3)s2)cc1	8	-3	0	2
NNC(=O)c1[nH]c2ccccc2c1Cl	2	47*	0	-1
CCc1ccccc1N1C(=O)NC(=O)/C(=C\c2ccc(N(CC)CC)o2)C1=O	5	-15	0	1
CC(C)(C)c1ccc(C(=O)Nc2nc3ccccc3s2)cc1	10	39*	0	1
O=c1[nH]c2ccccc2c(O)c1O	8	38*	0	-1
O=C(Nc1ccc(Br)cc1F)c1cc(S(=O)(=O)N2CCCCC2)ccc1F	6	-1	0	0
CN(C)c1ccc(/C=N/NC(=S)Nc2cccc(C(=O)O)c2)cc1	-7	64*	0	1
Cc1cc2nccc(NC(=O)c3c(F)cccc3F)n2n1	-2	10	0	0
O=C(CSc1nnc(-c2cccnc2)s1)Nc1ccnc2ccccc12	-11	48*	0	-1
CC1=NOC(=O)/C1=C/c1ccc(-c2ccc(C(=O)O)cc2)o1	57*	7	0	0
CC(NC(=O)c1ccc([N+](=O)[O-])cc1Cl)c1ccccc1 (stereo not given)	8	-11	0	0
c1cc(CNc2ccn3ncc(-c4ccc5c(c4)OCO5)c3n2)ccn1	9	26	0	0
CC1=C(C(=O)OCC(C)C)C(c2cccc3ccccc23)C2=C(CCCC2=O)N1 (stereo not given)	-5	7	0	-2
COc1cc(NC(=O)c2csc(N3CCN(Cc4ccc5c(c4)OCO5)CC3)n2)cc(OC)c1OC	3	41*	0	3
O=C(Cc1ccc(Br)cc1)N1CCC(c2nc3ccncc3c(=O)[nH]2)C1 (stereo not given)	35	2	2.3*	-2
SMILES	MITF inh	TEAD-YAP inh	FBW7 activator	GPR151 ag
C=CCNC(=S)N/N=C/c1ccc(C(F)(F)F)cc1	-4	44*	0	1
O=c1/c(=C\c2ccc(-c3ccc(Cl)cc3)o2)sc2nc3ccccc3n12	1	4	0	0
O=C1ON=C(c2ccccc2)/C1=C\c1ccc(O)cc1	59*	-13	0	0
Cc1ccc(C)n1CCCC(=O)Nc1ccc2c(c1)OCCO2	-1	59*	0	1
COc1cccc(OCC(O)CN2CCN(Cc3ccccc3)CC2)c1 (stereo not given)	-6	-2	0	0
COCCn1nnnc1C(c1cc2ccc(C)cc2[nH]c1=O)N1CCCCC1 (stereo not given)	-5	-5	0	1
CCN(c1ncnc(N)c1[N+](=O)[O-])C1CCCCC1	21	51*	0	0
COc1cccc(C=Nc2cnn(C)c2C(N)=O)c1O	0	-2	3.6*	0
COc1cccc(NS(=O)(=O)c2cc(C(=O)N3CCN(Cc4ccccc4)CC3)ccc2NCCc2ccc(OC)c(OC)c2)c1	3	52*	0	0
Cc1nc2ccccn2c1-c1nnco1	-14	-2	0	1
c1ccc2c(c1)nc(N1CCC3(CC1)OCCO3)c1nnnn12	6	-15	0	0
CS(=O)(=O)N(CC(N)=O)c1cccc([N+](=O)[O-])c1	-9	-1	0	0
COC(=O)c1c(C)[nH]c(-c2csc(N)n2)c1C	13	51*	0	0
O=C(Nc1nnc(SCc2ccc(Cl)cc2Cl)s1)c1ccc(F)cc1	8	-11	0	0
Brc1ccc(-c2cn3c4ccccc4nc3n2CCCN2CCCCC2)cc1	7	-2	2.2*	-2
Cc1ccc(-n2c(=O)[nH]cc(C(=O)Nc3ccc(C(N)=O)cc3)c2=O)cc1C	10	11	0	-1
Cc1c(C(=O)NCCc2ccccc2Cl)sc2ncn(C)c(=O)c12	2	-61	0	-2
CCCN(CCO)Cc1ccc(Cl)c(Cl)c1	16	7	0	2
Cc1cc(C)cc(CN2CCc3nnc(CCNC(=O)C4CCCO4)n3CC2)c1 (stereo not given)	-8	-47	0	1
O=C(NC1CCN(Cc2ccccc2)CC1)c1ccc(CNc2nc(=S)[nH]c3ccccc23)cc1	-2	2	0	2
Oc1c(C(Nc2ncccn2)c2ccco2)ccc2cccnc12 (stereo not given)	8	-5	0	0
C=CCc1cc(OC)ccc1OCCN1CCCCC1	33	-2	0	0
COc1cc(NC(=O)c2sc3ncnc(N(C)c4ccccc4)c3c2C)cc(OC)c1OC	8	50*	0	0
CCOC(=O)c1c(NC(=O)c2ccccc2NS(=O)(=O)c2ccc(C)cc2)sc2c1CCC2	-4	-10	0	0
OCCNc1nc(-c2ccccc2)nc2c1ncn2Cc1ccc(C(F)(F)F)cc1	11	7	0	0
COc1ccc(OC)c(-c2nc(Nc3ccccc3F)sc2CC(=O)O)c1	3	-14	0	0
CCC(CC)C(=O)Nc1sc(C)c(C)c1C(=O)OC	-4	-8	0	-1
Cc1ccc2c(c1)C1c3sc(=O)[nH]c3SCC1(CC(=O)O)C(=O)O2 (stereo not given)	0	-3	0	3
CCCCC(CC)CNC(=O)c1ccc2c(=O)n(CCOC)c(=O)[nH]c2c1 (stereo not given)	6	45*	0	0
CCOc1ccc(/C=C2\SC(N3CCOCC3)=NC2=O)cc1	8	8	2.3*	0
